Results on nine compounds are retold here after PubChem BioAssay (NCI).

A short description of assay [1]: NCI Yeast Anticancer Drug Screen. Data for the rad50 strain (AID 155).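 Further: 0% = growth of vehicle-only cultures of the same strain.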 Particulars: S. cerevisiae rad50 strain growth inhibition, active compounds read high. Summed up: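 Cells are treated with compound, grown, and their growth is then scored against vehicle-only cultures of the same repair-deficient yeast strain.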
Assay [2] can be described thus: NCI Yeast Anticancer Drug Screen. Data for the mec2-1 strain (AID 157). Particulars: S. cerevisiae mec2-1 strain, active compounds read high. Summed up: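 Strain: mec2-1 (DNA repair/cell cycle alteration). Compound exposure, then growth measured; inhibition expressed relative to vehicle.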
Assay [3] is described as follows: NCI Yeast Anticancer Drug Screen. Data for the sgs1 mgt1 strain (AID 161).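 Further: 0% = growth of cultures given vehicle only.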 Particulars: S. cerevisiae sgs1 mgt1 strain, active compounds read high. Summed up: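 Genetically altered yeast, compound exposure, growth inhibition relative to vehicle.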
A short description of assay [4]: NCI Yeast Anticancer Drug Screen. Data for the cln2 rad14 strain (AID 165).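 Further: 0% = growth equal to vehicle treated cultures.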 Particulars: S. cerevisiae cln2 rad14 strain, active compounds read high. Summed up: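 Compounds are applied to the cln2 rad14 yeast strain, and growth is then compared with that of vehicle-treated cultures to give inhibition.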
Assay [5] can be described thus: NCI Yeast Anticancer Drug Screen. Data for the bub3 strain (AID 167). The conditions noted are these: S. cerevisiae bub3 mutant strain, active compounds read high. In short, it runs like this: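 Part of a panel of yeast mutants defective in DNA damage repair or cell cycle regulation. Each strain is grown with compound, and inhibition is calculated relative to solvent-treated cultures.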

The nature of assay [6]: NCI Yeast Anticancer Drug Screen. Data for the mlh1 rad18 strain (AID 175). The conditions noted are these: S. cerevisiae mlh1 rad18 strain growth inhibition, active compounds read high. Summed up:
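Read-out is yeast growth inhibition, calculated against vehicle-only controls. The compound was applied to a strain engineered with DNA damage repair alterations.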

The mark [7] stands for this setting: at 5.0 µM (retest, dose inferred, filed as 0.5).
[8] abbreviates: at 50.0 µM (retest, dose inferred, filed as 5.0).

Compounds without any hit were thinned out: in the full panel of roughly 79,000, 15% have a hit. A number with no mark means an inactive call. Active and inactive are the calls of the source. No stated cut-off is given here; in the data, active means growth inhibition above about 70%; inactive means the rest.

For `CCCC(CC)c1cc(O)c(O)cc1C(CC)CCC` (configuration not stated), the growth inhibition in assay [1] (setting [7]) was 1%; in assay [1] (setting [8]), 56%; in assay [1] (at 50.0 µM), 73% (active); in assay [2] (setting [7]), -18%; in assay [2] (setting [8]), 33%; in assay [2] (at 50.0 µM) it was 69.5%. In addition, the growth inhibition in assay [3] (setting [7]) is 9%; in assay [3] (setting [8]), 29%; in assay [3] (at 50.0 µM), 43.9%; in assay [4] (setting [7]), -5%; in assay [4] (setting [8]), 70% (active); in assay [4] (at 50.0 µM), 79.8% (active). For the same compound, the growth inhibition in assay [5] (setting [7]) is -9%; in assay [5] (setting [8]), 54%; in assay [5] (at 50.0 µM), 65.8%; in assay [6] (setting [7]) it was 6%; in assay [6] (setting [8]) it was 62%; in assay [6] (at 50.0 µM), 77.8% (active).
On to `Cc1c2cnccc2c(C)c2c1c1ccccc1n2CCCN`, for which the growth inhibition in assay [1] (setting [7]) is 22%; in assay [1] (setting [8]) it was 73% (active); in assay [1] (at 50.0 µM), 91.7% (active); in assay [2] (setting [7]) it was 14%; in assay [2] (setting [8]), 33%; in assay [2] (at 50.0 µM) it was 67.6%. The growth inhibition in assay [3] (setting [7]) is 5%; in assay [3] (setting [8]), 50%; in assay [3] (at 50.0 µM), 77.3% (active); in assay [4] (setting [7]) it was 17%; in assay [4] (setting [8]), 32%; in assay [4] (at 50.0 µM), 72.3% (active). Besides, the growth inhibition in assay [5] (setting [7]) was 29%; in assay [5] (setting [8]), 35%; in assay [5] (at 50.0 µM), 84.6% (active); in assay [6] (setting [7]) it was 16%; in assay [6] (setting [8]), 58%; in assay [6] (at 50.0 µM), 82.1% (active).
With `O=[N+]([O-])c1ccc(S(=O)(=O)C/C=C/CCl)c([N+](=O)[O-])c1`, the growth inhibition in assay [1] (setting [7]) is 54%; in assay [1] (setting [8]) it was 99% (active); in assay [1] (at 50.0 µM), 99.2% (active); in assay [2] (setting [7]), 34%; in assay [2] (setting [8]), 100% (active); in assay [2] (at 50.0 µM), 99.6% (active). The growth inhibition in assay [3] (setting [7]) was 43%; in assay [3] (setting [8]), 99% (active); in assay [3] (at 50.0 µM) it was 99.5% (active); in assay [4] (setting [7]) it was 20%; in assay [4] (setting [8]) it was 99% (active); in assay [4] (at 50.0 µM), 99.5% (active). Besides, the growth inhibition was 37% in assay [5] (setting [7]); 99% (active) in assay [5] (setting [8]); 99.4% (active) in assay [5] (at 50.0 µM); 71% (active) in assay [6] (setting [7]); 99% (active) in assay [6] (setting [8]); 99.5% (active) in assay [6] (at 50.0 µM).
On to `CCOc1ccccc1C(=O)Nc1cc(C)nn1-c1ccccc1`, for which the growth inhibition in assay [1] (setting [7]) is 5%; in assay [1] (setting [8]), 4%; in assay [1] (at 50.0 µM), 29.4%; in assay [2] (setting [7]), 7%; in assay [2] (setting [8]), 4%; in assay [2] (at 50.0 µM), 99.2% (active). Further, the growth inhibition in assay [3] (setting [7]) was 7%; in assay [3] (setting [8]), 6%; in assay [3] (at 50.0 µM), 99.4% (active); in assay [4] (setting [7]), 0%; in assay [4] (setting [8]) it was -1%; in assay [4] (at 50.0 µM) it was 98.8% (active). Also, the growth inhibition is -1% in assay [5] (setting [7]); -3% in assay [5] (setting [8]); 99.3% (active) in assay [5] (at 50.0 µM); -1% in assay [6] (setting [7]); 0% in assay [6] (setting [8]); 99.5% (active) in assay [6] (at 50.0 µM).
Consider `O=S(=O)(O)CNc1cc(Cl)cc(Cl)c1`, for which the growth inhibition in assay [1] (setting [7]) is 34%; in assay [1] (setting [8]), 78% (active); in assay [1] (at 50.0 µM), 13.9%; in assay [2] (setting [7]), 9%; in assay [2] (setting [8]), 28%; in assay [2] (at 50.0 µM) it was -5%. Moreover, the growth inhibition in assay [3] (setting [7]) was 1%; in assay [3] (setting [8]), 17%; in assay [3] (at 50.0 µM) it was 2.3%; in assay [4] (setting [7]), 4%; in assay [4] (setting [8]) it was 16%; in assay [4] (at 50.0 µM), -53.4%. For the same compound, the growth inhibition in assay [5] (setting [7]) was 6%; in assay [5] (setting [8]) it was 85% (active); in assay [5] (at 50.0 µM), 2.1%; in assay [6] (setting [7]), 8%; in assay [6] (setting [8]) it was 33%; in assay [6] (at 50.0 µM), 41.8%.
On to `CCC(Cl)COP(=O)(OC(c1ccc(Cl)c(Cl)c1)P(=O)(OCC(Cl)CC)OCC(Cl)CC)C(CC)CCl` (configuration not stated), for which the growth inhibition in assay [1] (setting [7]) is 6%; in assay [1] (setting [8]), 71% (active); in assay [1] (at 50.0 µM), 86.7% (active); in assay [2] (setting [7]), -81%; in assay [2] (setting [8]) it was 45%; in assay [2] (at 50.0 µM) it was 96.2% (active). Also, the growth inhibition in assay [3] (setting [7]) was -3%; in assay [3] (setting [8]) it was 45%; in assay [3] (at 50.0 µM) it was 94.2% (active); in assay [4] (setting [7]) it was -4%; in assay [4] (setting [8]), 57%; in assay [4] (at 50.0 µM), 83.5% (active). The growth inhibition in assay [5] (setting [7]) is -2%; in assay [5] (setting [8]), 57%; in assay [5] (at 50.0 µM) it was 79.5% (active); in assay [6] (setting [7]) it was 6%; in assay [6] (setting [8]) it was 80% (active); in assay [6] (at 50.0 µM), 94.2% (active).
As to `O=C(C(=S)c1ccccc1)N(Cc1ccccc1)Cc1ccccc1`, the growth inhibition in assay [1] (setting [7]) is -2%; in assay [1] (setting [8]) it was 44%; in assay [1] (at 50.0 µM), 79.3% (active); in assay [2] (setting [7]), 1%; in assay [2] (setting [8]) it was 25%; in assay [2] (at 50.0 µM), 88.9% (active). Besides, the growth inhibition in assay [3] (setting [7]) was 0%; in assay [3] (setting [8]), 48%; in assay [3] (at 50.0 µM) it was 95.9% (active); in assay [4] (setting [7]), 0%; in assay [4] (setting [8]), 27%; in assay [4] (at 50.0 µM), 59.4%. Besides, the growth inhibition in assay [5] (setting [7]) is 4%; in assay [5] (setting [8]), 41%; in assay [5] (at 50.0 µM), 93.8% (active); in assay [6] (setting [7]), 2%; in assay [6] (setting [8]), 50%; in assay [6] (at 50.0 µM) it was 94.4% (active).
On to `CCN(CC)CCNc1c(OC)cc(C)c2sc3ccccc3c(=O)c12`, for which the growth inhibition in assay [1] (setting [7]) was 8%; in assay [1] (setting [8]), 75% (active); in assay [1] (at 50.0 µM) it was 81.2% (active); in assay [2] (setting [7]) it was 6%; in assay [2] (setting [8]), -1%; in assay [2] (at 50.0 µM), 39.5%. The growth inhibition in assay [3] (setting [7]) is 0%; in assay [3] (setting [8]) it was 66%; in assay [3] (at 50.0 µM), 82.8% (active); in assay [4] (setting [7]), 1%; in assay [4] (setting [8]), 39%; in assay [4] (at 50.0 µM), 33.1%. The growth inhibition is 1% in assay [5] (setting [7]); 33% in assay [5] (setting [8]); 57% in assay [5] (at 50.0 µM); 4% in assay [6] (setting [7]); 86% (active) in assay [6] (setting [8]); 94% (active) in assay [6] (at 50.0 µM).
Turning to `CCN(C(C)=O)c1cnc(/C=N/NC(N)=S)c2ccccc12`, the growth inhibition in assay [1] (setting [7]) is 13%; in assay [1] (setting [8]), 47%; in assay [1] (at 50.0 µM), 66.6%; in assay [2] (setting [7]), 11%; in assay [2] (setting [8]), 47%; in assay [2] (at 50.0 µM) it was 76.9% (active). The growth inhibition in assay [3] (setting [7]) was 18%; in assay [3] (setting [8]) it was 71% (active); in assay [3] (at 50.0 µM), 28.9%; in assay [4] (setting [7]), -13%; in assay [4] (setting [8]) it was 57%; in assay [4] (at 50.0 µM) it was 61.3%. Moreover, the growth inhibition was 21% in assay [5] (setting [7]); 71% (active) in assay [5] (setting [8]); 60.4% in assay [5] (at 50.0 µM); 11% in assay [6] (setting [7]); 57% in assay [6] (setting [8]); 31.5% in assay [6] (at 50.0 µM).
